Platelet DG rel: inhibitors of platelet dense granule secretion, primary screen, cell-based, MLPCN, human platelets; inhibition, %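 (compounds screened at 7.5 µM in platelet-rich plasma)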; human platelet-rich plasma, SFLLRN dense granule ATP release, luminescence; actives 0.22% (n = 300,000);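 active means mean replicate score, as percent of positive control, at or above 50; inconclusive means mean below 50 but at least one replicate at or above 50; inactive means mean and every replicate below 50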
SENP6 block: SENP6 protease inhibitors, primary screen, biochemical, luminescence, uHTS; inhibition, % at 10 µM; actives 1.8% (n = 330,000); Sentrin-specific protease 6 (Homo sapiens), Q9GZR1; Recombinant SENP6 catalytic domain, aminoluciferin luminescence;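 active means inhibition above about 50% at the single tested dose, limit read from the data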;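 further: plate controls were DMSO wells with enzyme for no effect and DMSO wells lacking enzyme for full effect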
SENP7 block: SENP7 protease inhibitors, primary screen, biochemical, luminescence, uHTS; Sentrin-specific protease 7 (Homo sapiens), Q9BQF6; recombinant SENP7, Z-RLRGG-aminoluciferin luminescence, 40 min; inhibition, % at 5 µM; actives 1.5% (n = 330,000); AID 434973, 2010;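 active means inhibition above about 50% at the single test dose, limit read from the data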;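 further: plate controls were DMSO with enzyme for no effect and no enzyme buffer wells for full effect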
Target sequence (Q9BQF6 706-1050 limits assumed): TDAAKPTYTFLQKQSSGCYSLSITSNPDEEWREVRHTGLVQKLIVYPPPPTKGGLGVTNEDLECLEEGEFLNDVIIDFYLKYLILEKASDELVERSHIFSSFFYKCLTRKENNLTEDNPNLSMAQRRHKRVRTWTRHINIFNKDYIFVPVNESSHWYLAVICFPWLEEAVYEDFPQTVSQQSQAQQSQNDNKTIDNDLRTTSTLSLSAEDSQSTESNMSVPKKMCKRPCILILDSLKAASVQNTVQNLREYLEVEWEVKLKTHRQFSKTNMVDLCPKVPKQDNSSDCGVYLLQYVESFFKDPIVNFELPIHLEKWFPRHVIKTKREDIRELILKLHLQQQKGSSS
SENP8 block-1: SENP8 protease inhibitors, primary screen, biochemical, luminescence. purified SENP8, Z-RLRGG-aminoluciferin cleavage. actives 1.2% (n = 330,000). AID 2540, 2010. inhibition, % at 10 µM; in the data active means inhibition above about 50%
Target sequence (Q96LD8 whole entry, looked up): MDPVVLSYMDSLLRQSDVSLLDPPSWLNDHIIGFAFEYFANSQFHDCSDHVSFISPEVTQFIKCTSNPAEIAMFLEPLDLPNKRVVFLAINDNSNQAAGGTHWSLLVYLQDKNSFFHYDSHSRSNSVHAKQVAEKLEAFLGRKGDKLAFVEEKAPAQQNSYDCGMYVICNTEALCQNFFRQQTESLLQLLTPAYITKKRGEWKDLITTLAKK
SENP8 block-2: human SENP8 protease inhibitors, primary screen, biochemical, fluorescence, Nedd8 protein substrate, uHTS; Sentrin-specific protease 8 (Homo sapiens), Q96LD8; recombinant SENP8; inhibition, % at 20 µM; actives 0.64% (n = 360,000); in the data active means inhibition mostly above about 40%, no sharp cut-off; inactive means mostly below about 27%
Starred values were filed as active, the others as inactive; ? = inconclusive; . = no result given. In the library only some 2.4% were active in any assay of this set; here they are far more common.

SMILES	Platelet DG rel	SENP6 block	SENP7 block	SENP8 block-1	SENP8 block-2
O=C(/C=C/c1ccc(Br)o1)NCc1ccccc1	-0.3	-35.0	-7.1	-6.8	2.9
CCO/C=C1/C(=O)N(c2ccccc2OC)C(=O)c2ccccc21	-5.0	34.8	30.8	16.2	-413.7
c1cncc(-c2csc(-c3cccnc3)n2)c1	11.0	-31.8	-11.4	-11.0	14.5
COc1cccc(NC(=O)/C=C/c2ccccc2[N+](=O)[O-])c1	4.7	97.8*	93.7*	90.5*	34.2
Nc1nnn(CC(=O)N/N=C/c2cccc(Cl)c2)n1	-0.1	-28.6	-3.0	6.0	24.8
Cc1ccc(C)c(NC(=O)c2cc(S(=O)(=O)N3CCOCC3)cn2C)c1	110.9*	-28.8	-14.6	-7.4	10.4
COc1ccc(CO/N=C/c2c(C)[nH]c(=O)[nH]c2=O)cc1	72.1*	-21.7	0.3	-5.1	13.2
CC(C)[n+]1ccn(C2=C([O-])c3ccccc3C(=O)/C2=N\S(=O)(=O)c2ccccc2)c1	-11.0	42.6	16.4	16.2	86.1*
O=C(COC(=O)c1ccc2c(c1[N+](=O)[O-])C(=O)c1ccccc1C2=O)NC1CC1	0.2	37.9	1.4	16.6	34.2*
Cc1oc2c(c1C(=O)c1ccc(Cl)cc1)C(=O)C(=O)c1ccccc1-2	1.4	.	.	.	113.4*
Cc1ccc(N2CC(C(=O)Nc3nnc(SCCN4CCOCC4)s3)CC2=O)cc1C (stereo not given)	-0.9	-14.0	7.0	0.9	-1.7
Cc1ccccc1C(=O)Nc1nnc(-c2ccco2)s1	3.9	53.8*	73.3*	44.4	-197.1
O=C(CSCc1ccco1)c1cccs1	85.4*	-6.6	-2.8	-10.0	27.2
COc1ccc2oc(=O)c(-c3nnc(N)s3)cc2c1	6.7	4.6	16.1	-0.6	-414.7
O=C(Nc1ccc2c(c1)OCCO2)c1c(Cl)cccc1Cl	.	.	.	.	17.1
CCN(CC)c1ccc(NC2=C(Cl)C(=O)c3ccccc3C2=O)cc1	.	.	.	.	50.0*
CCCOc1ccc(/C=C2\SC(=S)N(CC3CCCO3)C2=O)cc1 (stereo not given)	5.8	-4.0	-4.7	-18.9	48.9*
O=C(NNC(=O)c1ccccc1O)c1ccc(Cl)cc1	4.4	-1.1	-11.5	-15.8	13.3
CC1=NN(c2ccccc2)C(=O)/C1=C\c1cc(C)n(-c2ccccc2)c1C	-14.9	6.5	7.5	-7.4	45.9*
O=C1/C(=C/c2ccc(O)cc2)SC(=S)N1CC1CCCO1 (stereo not given)	-4.2	43.9	8.2	7.7	27.7
O=S(=O)(NCCN1CCOCC1)c1ccc(F)c(Cl)c1	12.3	2.0	-1.7	-12.4	30.1
O=C(Nc1ccc(Br)cn1)c1ccc(Cl)s1	-7.5	60.8*	54.5*	42.0	8.4
O=C(NCc1ccc(Cl)cc1)C1CCN(S(=O)(=O)c2ccc(F)cc2)CC1	5.5	19.4	0.5	5.1	9.9
O=[N+]([O-])c1ccc(N=Nc2ccc(O)c3ccccc23)cc1	.	.	.	.	44.9*
Cn1c(=O)[nH]c(=O)c2c1nc1n2CC(O)CN1c1ccccc1 (stereo not given)	-6.1	-12.2	1.8	-8.4	18.1
SMILES	Platelet DG rel	SENP6 block	SENP7 block	SENP8 block-1	SENP8 block-2
O=C(NNS(=O)(=O)c1ccccc1)C1CCCCC1	2.9	0.5	-2.1	-0.2	12.8
O=C1NC(Cc2ccc(O)cc2)c2nc3ccc(Br)cc3c(=O)n2-c2ncccc21 (stereo not given)	.	.	.	.	-15.7
Nc1n[nH]c(N)c1N=Nc1ccc(F)cc1	-5.4	15.4	5.6	-5.5	41.4*
COc1cccc(C(=O)N2CCC[C@@H]2C(=O)N2CCC[C@@H]2C(=O)NCc2ccccc2Cl)c1	.	.	.	.	11.4
CCOC(=O)c1c(C)[nH]c(C(=O)C(C)OC(=O)c2oc3ccccc3c2COC)c1C (stereo not given)	72.8*	-3.4	5.4	-0.9	14.5
COc1ccc(C(=O)Nc2ccc3[nH]ccc3c2)cc1	57.8*	30.6	47.1	16.2	0.0
Cc1ccc(C(=O)CN(CCC(=O)O)C(=O)c2ccncc2)cc1	.	2.0	4.1	-4.5	-30.5
CC1CC(C)(C)Nc2ccc(N=O)cc21 (stereo not given)	4.1	.	.	.	45.0*
Clc1ccccc1N=Nc1ccccn1	.	.	.	.	57.0*
COc1ccc(/C=C2\CCC(C3CCCC3)C2=O)cc1OC (stereo not given)	-4.1	11.9	0.8	-5.1	17.2
COc1ccc(CNc2nc3ccccc3n2C)c(OC)c1	35.2	40.3	61.0*	60.5*	5.2
Cc1[nH]c(=O)c(C#N)c(C)c1CSc1ncccn1	49.7*	-4.5	-0.1	0.0	-72.3
COc1cccc(NC(=O)/C=C/c2ccc([N+](=O)[O-])cc2)c1	14.5	74.7*	38.2	50.6*	11.3
Oc1ccc(/C=N/NC(=S)Nc2cccnc2)c(O)c1O	7.9	.	.	.	56.4*
CCN(CC)CC(=O)Nc1cccc2c1C(=O)c1ccccc1C2=O	-0.8	1.4	0.1	-4.0	40.1*
O=C1CN(c2ccccc2)C(=S)N1C(=O)c1ccc(Br)cc1	16.1	8.1	6.7	-6.7	-108.2
CCOC(=O)CC1(C)c2nc(NC(C)=O)sc2Cc2sc(NC(C)=O)nc21	.	.	.	.	-406.2
O=C(NCc1ccco1)c1cc([N+](=O)[O-])ccc1Cl	-1.4	11.6	9.7	1.0	5.0
N#C/C(=C\c1cc([N+](=O)[O-])c(N2CCCCC2)cc1N1CCCCC1)c1nn(-c2ccccc2)c(N)c1C#N	.	19.1	4.1	2.3	50.4*
CN(Cc1cn(Cc2ccc(Cl)cc2)nn1)C1CN(Cc2cn(Cc3ccc(Cl)cc3)nn2)S(=O)(=O)C1 (stereo not given)	.	.	.	.	25.6
COc1ccc2c(CC(=O)OCC(=O)N3CCc4ccccc43)coc2c1	-3.9	-2.8	1.5	0.0	8.9
O=C(NNc1nc2c(F)cccc2s1)c1cc(=O)c2ccccc2o1	1.6	98.3*	73.6*	94.2*	22.7
CCc1ccc(C(=O)COC(=O)CNC(=O)C2CCCCC2)cc1	.	17.6	2.1	7.3	1.6
O=C1O/C(=C/c2ccccc2)c2ccccc21	-8.3	58.9*	27.2	21.6	-29.3
CC(NC(=O)CNC(=S)N(Cc1cccs1)C1CCCC1)c1ccccc1 (stereo not given)	-2.2	6.7	-1.9	-2.8	2.4
COc1ccc(/C=C/C(=O)c2ccccc2)c(OC)c1	0.9	2.6	-5.2	-17.1	-53.0
CC(C)c1nc2sc3c(c2c(=O)[nH]1)CC(C)(C)OC3	4.3	6.4	4.0	0.7	21.5
Nc1ccc2c(c1)C(=O)C(=O)c1ccccc1-2	-14.7	88.7*	98.1*	97.2*	141.9*

Source: PubChem (several laboratories)
